Test results reported in PubChem BioAssay (Tox21).
Results filed as inconclusive are left out. Activity calls are given as the source filed them. Unless noted, the call rests on the fitted dose curve; in most records, active means well fitted curve in the direction sought with a large enough effect in the repeat runs; inconclusive means weak or mixed curves; inactive means no such curve, though single readings can be large; an effect the other way counts as inactive or inconclusive.

Key:
[1] = biological target: Thyrotropin receptor (Homo sapiens) (UniProt P16473); test: qHTS assay to identify small molecule antagonists of the thyroid stimulating hormone receptor (TSHR) signaling pathway (AID 1259385; calls by dose curve; further: nearly all actives have a fitted effect of over 20% in size; further: potency means the concentration at half of the fitted maximal effect)
Thyrotropin receptor (Homo sapiens), sequence (P16473 whole entry, looked up): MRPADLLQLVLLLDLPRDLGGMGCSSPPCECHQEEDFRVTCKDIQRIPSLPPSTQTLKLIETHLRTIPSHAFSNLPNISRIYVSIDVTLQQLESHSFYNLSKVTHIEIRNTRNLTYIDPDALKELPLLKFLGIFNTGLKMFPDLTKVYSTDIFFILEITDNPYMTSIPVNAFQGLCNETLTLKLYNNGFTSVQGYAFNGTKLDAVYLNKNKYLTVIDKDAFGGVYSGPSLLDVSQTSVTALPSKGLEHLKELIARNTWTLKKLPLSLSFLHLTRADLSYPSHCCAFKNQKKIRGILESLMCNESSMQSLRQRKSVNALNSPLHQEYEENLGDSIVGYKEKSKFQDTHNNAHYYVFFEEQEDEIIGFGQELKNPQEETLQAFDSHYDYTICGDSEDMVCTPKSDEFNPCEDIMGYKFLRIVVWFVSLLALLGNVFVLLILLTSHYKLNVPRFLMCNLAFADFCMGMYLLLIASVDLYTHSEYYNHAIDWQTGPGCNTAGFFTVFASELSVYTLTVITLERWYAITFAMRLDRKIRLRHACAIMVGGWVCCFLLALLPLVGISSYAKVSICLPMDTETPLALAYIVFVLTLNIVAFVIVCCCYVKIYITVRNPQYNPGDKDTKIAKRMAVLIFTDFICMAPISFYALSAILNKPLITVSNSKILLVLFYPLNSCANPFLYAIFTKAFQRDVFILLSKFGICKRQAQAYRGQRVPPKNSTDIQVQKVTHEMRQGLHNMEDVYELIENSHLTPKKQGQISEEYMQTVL
In short: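 Antagonist mode: compound-treated TSHR-expressing HEK293 cells were stimulated with 1.5 ng/mL TSH (final) in presence of Ro20-1724 for 30 min at RT. HTRF cAMP detection after 1 h; each compound tested at 15 concentrations, triplicate.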

[2] = biological target: Progesterone receptor (Homo sapiens) (UniProt P06401); test: qHTS assay to identify small molecule agonists of the progesterone receptor (PR) signaling pathway (AID 1346784; calls by dose curve; further: nearly all actives have a fitted effect of over 30% in size)
Progesterone receptor (Homo sapiens), sequence (P06401 whole entry, looked up): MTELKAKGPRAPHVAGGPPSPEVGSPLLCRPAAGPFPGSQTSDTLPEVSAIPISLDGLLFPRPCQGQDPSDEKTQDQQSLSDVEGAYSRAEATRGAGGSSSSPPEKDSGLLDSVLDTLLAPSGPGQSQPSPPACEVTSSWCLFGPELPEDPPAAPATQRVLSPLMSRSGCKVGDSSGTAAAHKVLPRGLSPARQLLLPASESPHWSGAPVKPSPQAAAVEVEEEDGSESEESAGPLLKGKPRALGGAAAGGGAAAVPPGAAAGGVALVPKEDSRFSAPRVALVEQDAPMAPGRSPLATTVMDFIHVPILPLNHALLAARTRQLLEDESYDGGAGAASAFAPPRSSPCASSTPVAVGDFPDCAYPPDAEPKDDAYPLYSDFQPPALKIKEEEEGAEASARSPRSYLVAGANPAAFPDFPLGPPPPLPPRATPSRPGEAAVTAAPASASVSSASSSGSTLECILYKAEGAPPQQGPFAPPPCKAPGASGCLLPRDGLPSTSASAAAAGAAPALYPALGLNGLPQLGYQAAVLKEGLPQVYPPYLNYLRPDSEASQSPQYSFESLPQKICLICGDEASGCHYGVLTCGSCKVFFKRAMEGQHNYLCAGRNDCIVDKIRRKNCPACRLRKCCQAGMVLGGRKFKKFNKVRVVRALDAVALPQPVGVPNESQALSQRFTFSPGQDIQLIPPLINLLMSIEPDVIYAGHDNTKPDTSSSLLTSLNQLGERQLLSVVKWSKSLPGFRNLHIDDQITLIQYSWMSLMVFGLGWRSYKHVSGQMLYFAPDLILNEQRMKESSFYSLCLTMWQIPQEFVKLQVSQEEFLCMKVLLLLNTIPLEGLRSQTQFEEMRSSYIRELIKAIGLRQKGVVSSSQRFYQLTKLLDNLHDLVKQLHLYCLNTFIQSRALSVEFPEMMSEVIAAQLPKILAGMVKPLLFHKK
In short: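 Using charcoal-stripped serum (2%) to limit endogenous steroids, PR-UAS-bla HEK 293T cells received compounds for 16 hr at 37C after 6 hr plating; beta-lactamase FRET fluorescence was recorded following 2 hr substrate loading at room temperature.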

[3] = biological target: Progesterone receptor (Homo sapiens) (UniProt P06401); test: qHTS assay to identify small molecule antagonists of the progesterone receptor (PR) signaling pathway (AID 1346795; active means well fitted inhibition curve with a large enough effect in the signal ratio in the repeat runs, not every such curve was filed as active; the % refers to the signal ratio)
In short: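 Inhibition of R5020-induced (1 nM final) beta-lactamase reporter signal in PR-UAS-bla HEK293T cells was scored by FRET fluorescence after overnight (16 hr) compound treatment.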

[4] = qHTS assay to identify small molecule antagonists of the progesterone receptor (PR) signaling pathway - cell viability counter screen (AID 1346798); further: series mostly up to about 92 µM; nearly all actives have a fitted effect of over 50% in size
In short: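 ATP content as viability readout: CellTiter-Glo luminescence, 30 min room temperature, in PR-UAS-bla HEK293T cells after 16 hr compound/R5020 treatment at 37C and 5% CO2.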

[5] = qHTS assay to identify small molecule agonists of the progesterone receptor (PR) signaling pathway - cell viability counter screen (AID 1346799; calls by dose curve; further: nearly all actives have a fitted effect of over 45% in size)
In short: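 Cytotoxicity in PR-bla HEK293T cells: 16 h compound, 37C; CellTiter-Glo added post-FRET read; luminescence after 30 min RT.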

[6] = qHTS assay to identify small molecule antagonists of the TGF-beta/Smad signaling pathway - cell viability counter screen (AID 1346824); further: nearly all actives have a fitted effect of over 50% in size
In short: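 Cytotoxicity counter-screen run in the same wells as the beta-lactamase Smad reporter read: CellTiter-Glo luminescence after 30 min at room temperature. HEK 293T SBE-bla cells had 5 hr compound exposure at 37 C with TGF-beta1 (0.25 ng/mL stock).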

[7] = qHTS assay to identify small molecule agonists of the TGF-beta/Smad signaling pathway - cell viability counter screen (AID 1346829); further: top concentration of the series differs between compounds; nearly all actives have a fitted effect of over 45% in size
In short: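 HEK 293T SBE-bla line, 5 hr compound exposure at 37 C, multiplexed CellTiter-Glo viability read by luminescence.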

[8] = qHTS assay to identify small molecule agonists of the TGF-beta/Smad signaling pathway (AID 1346859; active means well fitted activation curve with a large enough effect in the signal ratio in the repeat runs, not every such curve was filed as active; the % refers to the signal ratio; further: series mostly up to about 77 µM)
In short: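 Stable Smad binding element-beta-lactamase HEK 293T cells; 5 hr compound exposure at 37 C under 5% CO2; 2 hr room-temperature substrate step; fluorescence excited at 405 nm, collected at 460 nm and 530 nm.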

[9] = biological target: Thyrotropin-releasing hormone receptor (Homo sapiens) (UniProt P34981); test: qHTS assay to identify small molecule agonists of the thyrotropin-releasing hormone receptor (TRHR) signaling pathway (AID 1346891; calls by dose curve;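 further: HEK293 cells expressing TRHR with calcium dye readout; series mostly up to about 58 µM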)
Thyrotropin-releasing hormone receptor (Homo sapiens), sequence (P34981 whole entry, looked up): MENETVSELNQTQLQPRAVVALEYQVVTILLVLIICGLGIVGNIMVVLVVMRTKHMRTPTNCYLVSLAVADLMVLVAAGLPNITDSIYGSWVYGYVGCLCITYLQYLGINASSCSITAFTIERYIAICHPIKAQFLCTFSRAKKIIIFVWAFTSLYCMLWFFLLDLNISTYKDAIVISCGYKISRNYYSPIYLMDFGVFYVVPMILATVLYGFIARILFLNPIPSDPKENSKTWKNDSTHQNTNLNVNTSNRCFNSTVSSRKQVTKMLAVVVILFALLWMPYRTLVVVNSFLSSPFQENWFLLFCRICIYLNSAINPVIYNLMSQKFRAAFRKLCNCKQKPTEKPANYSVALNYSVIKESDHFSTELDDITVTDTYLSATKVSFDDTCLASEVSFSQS
In short: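 In 1536-format, 1500 TRHR-Hek293 cells per well grew 18 h, took up calcium dye for 2 h at 37 °C, received compound, and were read kinetically; 15-point titrations, triplicates.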

[10] = Human pregnane X receptor (PXR) small molecule agonists, qHTS cell viability counter screen (AID 1346977); further: nearly all actives have a fitted effect of over 50% in size; further: potency means the concentration at half of the fitted maximal effect
In short: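 Readout is CellTiter-Fluor fluorescence from PXR-Luc HepG2 cells. Plated cells rested 5hr, then were treated with compounds for 24hr at 37C and 5% CO2, with reagent present during the last hour.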

[11] = Caspase-3/7 induction in HepG2 cells by small molecules, qHTS assay (AID 1346978); further: nearly all actives have a fitted effect of over 15% in size
In short: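 Caspase-3/7 induction was measured by Caspase-Glo 3/7 luminescence (30 min, room temperature) after a 17 hr compound exposure of wild-type HepG2 cells seeded at 2,000 per well and pre-incubated 5 hr.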

[12] = Caspase-3/7 induction in CHO-K1 cells by small molecules, qHTS cell viability counter screen (AID 1346979); further: nearly all actives have a fitted effect of over 35% in size
In short: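 To flag cytotoxic compounds, treated CHO-K1 wild-type cells were given CellTiter-Fluor at 16hr and read fluorescently after 1hr at 37C; the caspase-3/7 luminescence was measured in these same wells.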

[13] = Caspase-3/7 induction in CHO-K1 cells by small molecules, qHTS assay (AID 1346980); further: nearly all actives have a fitted effect of over 15% in size
In short: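 Luminescent Caspase-Glo 3/7 read (30min, room temperature) quantified apoptosis induction. Cells were wild-type CHO-K1, treated with compound for 17hr at 37 C and 5% CO2.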

[14] = Caspase-3/7 induction in HepG2 cells by small molecules, qHTS cell viability counter screen (AID 1346981); further: series mostly up to about 92 µM; nearly all actives have a fitted effect of over 30% in size
In short: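 CellTiter-Fluor fluorescence measured viability in the same wells used for Caspase-Glo 3/7. HepG2 (wild type) at 2,000 cells/well were pre-incubated 5 hr, dosed, and given reagent at 16 hr, with 1 hr further at 37C.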

[15] = biological target: Nuclear receptor subfamily 1 group I member 2 (Homo sapiens) (UniProt O75469); test: Human pregnane X receptor (PXR) small molecule agonists, qHTS assay (AID 1346982); further: nearly all actives have a fitted effect of over 35% in size; further: potency means the concentration at half of the fitted maximal effect
Nuclear receptor subfamily 1 group I member 2 (Homo sapiens), sequence (O75469 whole entry, looked up): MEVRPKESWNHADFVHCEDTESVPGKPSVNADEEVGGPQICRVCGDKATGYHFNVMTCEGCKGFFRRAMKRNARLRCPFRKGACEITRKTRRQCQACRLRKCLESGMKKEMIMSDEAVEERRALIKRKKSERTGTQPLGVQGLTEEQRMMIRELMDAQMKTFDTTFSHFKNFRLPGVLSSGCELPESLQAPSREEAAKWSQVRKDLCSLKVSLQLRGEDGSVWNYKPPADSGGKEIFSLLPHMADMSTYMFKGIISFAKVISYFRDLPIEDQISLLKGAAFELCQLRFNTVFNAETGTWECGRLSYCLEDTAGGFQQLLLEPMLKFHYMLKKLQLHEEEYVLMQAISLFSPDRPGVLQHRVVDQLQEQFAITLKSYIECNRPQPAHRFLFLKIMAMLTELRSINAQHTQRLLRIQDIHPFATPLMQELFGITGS
In short: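 Agonist mode: luminescence from ONE-Glo after 24 h compound exposure at 37C in HepG2 cells carrying hPXR-responsive CYP3A4 luciferase, plated in charcoal-stripped serum medium 5 h beforehand.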

[16] = biological target: Nuclear receptor subfamily 1 group I member 2 (Rattus norvegicus) (UniProt Q9R1A7); test: Rat pregnane X receptor (rPXR) activation by small molecules, qHTS assay (AID 1346983); settings: rPXR luciferase reporter cells, One-Glo luminescence, 24 h; max activation: active compounds read high; further: nearly all actives have a fitted effect of over 20% in size
Nuclear receptor subfamily 1 group I member 2 (Rattus norvegicus), sequence (Q9R1A7 whole entry, looked up): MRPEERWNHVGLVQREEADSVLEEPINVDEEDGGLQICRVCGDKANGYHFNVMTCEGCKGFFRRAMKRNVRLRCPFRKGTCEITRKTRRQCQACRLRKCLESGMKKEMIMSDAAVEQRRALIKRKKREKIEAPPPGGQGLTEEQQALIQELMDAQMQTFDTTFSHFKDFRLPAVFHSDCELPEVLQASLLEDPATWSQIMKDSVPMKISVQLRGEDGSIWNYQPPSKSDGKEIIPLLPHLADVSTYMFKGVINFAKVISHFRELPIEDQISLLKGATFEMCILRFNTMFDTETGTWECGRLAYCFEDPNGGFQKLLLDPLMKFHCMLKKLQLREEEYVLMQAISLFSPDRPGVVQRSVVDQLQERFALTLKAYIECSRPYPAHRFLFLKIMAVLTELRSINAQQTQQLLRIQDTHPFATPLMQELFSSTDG
In short: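 Luminescent readout (One-Glo luciferase, 30 min room temperature) followed 24 hr compound treatment at 37 C of rPXR cells plated 2,000 per well and preincubated 5hr; qHTS format with compounds delivered in DMSO.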

[17] = biological target: Nuclear receptor subfamily 1 group I member 2 (Homo sapiens) (UniProt O75469); test: CYP3A4 induction through human pregnane X receptor (PXR) by small molecules, qHTS assay (AID 1346984); further: nearly all actives have a fitted effect of over 40% in size
In short: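 Read-out is luminescence after One-Glo addition, following a 3 hr, 37C incubation with Luciferin-IPA CYP3A4 substrate (3uM final). Before that, compounds were on DPX-2 cells (HepG2 co-transfected with PXR element plus CYP3A4-promoter luciferase) for 24 hr at 37C.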

[18] = biological target: Nuclear receptor subfamily 1 group I member 2 (Homo sapiens) (UniProt O75469); test: Human pregnane X receptor (PXR) activation by small molecules, qHTS assay (AID 1346985); further: nearly all actives have a fitted effect of over 40% in size; further: potency means the concentration at half of the fitted maximal effect
In short: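 DPX-2 cells (HepG2 co-transfected with a PXR response element and a CYP3A4-promoter luciferase construct) were seeded at 2,000 per well, rested 5 hr at 37C, then exposed to DMSO-dissolved compounds for 24 hr. Activation was read as luciferase luminescence.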

[19] = qHTS assay to identify small molecule agonists of the estrogen receptor alpha (ER-alpha) signaling pathway in the presence of an antagonist - cell viability counter screen (AID 1259386); further: series mostly up to about 92 µM; nearly all actives have a fitted effect of over 30% in size
In short: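 Compounds tested at 15 concentrations for 22 h at 37C alongside 10.0nM (final) ICI-182,780 antagonist, in VM7Luc4E2 cells grown in phenol red-free, charcoal-stripped medium. Viability read by CellTiter-Fluor fluorescence after 1 h reagent incubation.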

[20] = biological target: Thyrotropin-releasing hormone receptor (Homo sapiens) (UniProt P34981); test: qHTS assay to identify small molecule antagonists of the thyrotropin-releasing hormone receptor (TRHR) signaling pathway (AID 1346877; active means well fitted inhibition curve with a large enough effect in the repeat runs, not every such curve was filed as active; further: series mostly up to about 51 µM)
In short: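 Antagonist mode: after a 5 min room-temperature compound exposure, cells were stimulated with 1 nM (final) TRH. Dye-loaded TRHR-HEK293 cells were used, and calcium-dependent fluorescence was followed for 3 min, with 15-point titrations run in triplicate.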
On the % scale 0 is the no-effect control and ±100 the full control effect.

NC(=O)c1ncn([C@@H]2O[C@H](CO)[C@@H](O)[C@H]2O)c1O
inactive: Potency [1] | Potency [2] | Potency [3] | Potency [4] | Potency [5] | outcome [6] | outcome [7] | outcome [8] | outcome [9] | Potency [10] | outcome [11] | Potency [12] | outcome [13] | outcome [14] | Potency [15] | max activation [16] -0.429% | Potency [17] | Potency [18]

C=C(C)C(=O)NCCCN(C)C
inactive: outcome [19] | Potency [2] | Potency [3] | Potency [4] | Potency [5] | outcome [6] | outcome [7] | outcome [8] | outcome [20] | outcome [9] | outcome [11] | Potency [12] | outcome [13] | outcome [14] | Potency [15]

CCCCCCCCC=O
inactive: Potency [1] | outcome [19] | Potency [3] | Potency [4] | outcome [7] | Potency [10] | outcome [11] | Potency [12] | outcome [13] | outcome [14] | Potency [15]

Cc1nccn1CC1CCc2c(c3ccccc3n2C)C1=O (stereo not drawn)
inactive: outcome [19] | Potency [2] | Potency [3] | Potency [4] | Potency [5] | outcome [6] | outcome [7] | outcome [8] | outcome [20] | outcome [9] | outcome [11] | outcome [13] | outcome [14] | Potency [15]

Nc1ccc2cc(S(=O)(=O)O)ccc2c1
inactive: outcome [19] | Potency [2] | Potency [3] | Potency [4] | Potency [5] | outcome [6] | outcome [7] | outcome [8] | outcome [20] | outcome [9] | Potency [10] | outcome [11] | Potency [12] | outcome [13]

CC(C)(O)C(=O)c1ccc(OCCO)cc1
inactive: outcome [19] | Potency [2] | Potency [3] | Potency [4] | Potency [5] | outcome [6] | outcome [7] | outcome [8] | outcome [20] | outcome [9] | outcome [11] | outcome [13] | outcome [14] | Potency [15]

OC1OC[C@@H](O)[C@H](O)[C@H]1O (stereo partly drawn)
inactive: outcome [19] | Potency [2] | Potency [3] | Potency [4] | Potency [5] | outcome [6] | outcome [7] | outcome [8] | outcome [20] | outcome [9] | Potency [10] | outcome [11] | Potency [12] | outcome [13] | Potency [15]

CC(C)c1cccc(C(C)C)c1N
inactive: outcome [19] | Potency [2] | Potency [3] | Potency [4] | Potency [5] | outcome [6] | outcome [7] | outcome [8] | outcome [20] | outcome [9] | Potency [10] | outcome [11] | Potency [12] | outcome [13] | outcome [14] | Potency [15]

c1cc(CN2CCCCC2)cc(OCCCNc2nc3ccccc3s2)c1
inactive: Potency [2] | Potency [4] | outcome [6] | outcome [7] | outcome [8] | outcome [11] | outcome [13] | max activation [16] 2.06% | Potency [17]
active: Potency [1] 29.8 µM | Potency [10] 23.7 µM | Potency [15] 5.31 µM | Potency [18] 22.4 µM

CCCCCN(CCCCC)C(=O)C(CCC(=O)O)NC(=O)c1ccc(Cl)c(Cl)c1 (stereo not drawn)
inactive: Potency [1] | outcome [19] | Potency [2] | outcome [6] | outcome [7] | outcome [8] | outcome [20] | outcome [9] | Potency [10] | outcome [11] | outcome [13] | Potency [15]

[O-][N+](=Nc1ccccc1)c1ccccc1
active: Potency [15] 21.7 µM
inactive: outcome [19] | Potency [2] | Potency [3] | Potency [4] | Potency [5] | outcome [6] | outcome [7] | outcome [8] | outcome [20] | outcome [9] | outcome [11] | outcome [13] | max activation [16] 13.9% | Potency [17] | Potency [18]

CC12CCC(CC1=O)C2(C)C (stereo not drawn)
inactive: Potency [1] | Potency [2] | Potency [3] | Potency [4] | Potency [5] | outcome [6] | outcome [7] | outcome [8] | outcome [20] | outcome [9] | Potency [10] | outcome [11] | Potency [12] | outcome [13] | outcome [14] | Potency [15]

C#CC(C)(O)CC(C)C (stereo not drawn)
inactive: outcome [19] | Potency [2] | Potency [3] | Potency [4] | Potency [5] | outcome [6] | outcome [7] | outcome [8] | outcome [20] | outcome [9] | Potency [10] | outcome [11] | outcome [13] | outcome [14] | Potency [15]

CC(=O)O[C@H](CC(=O)[O-])C[N+](C)(C)C
inactive: Potency [1] | outcome [19] | Potency [3] | Potency [4] | Potency [5] | outcome [6] | outcome [7] | outcome [8] | outcome [20] | outcome [9] | Potency [10] | outcome [11] | Potency [12] | outcome [13] | outcome [14]

CCCCOCC(C)OCC(C)O (stereo not drawn)
active: Potency [15] 27.9 µM
inactive: outcome [19] | Potency [2] | Potency [3] | Potency [4] | Potency [5] | outcome [6] | outcome [7] | outcome [8] | outcome [9] | Potency [10] | outcome [11] | Potency [12] | outcome [13] | outcome [14]

CC(C)=CCC/C(C)=C/C(=O)O
inactive: outcome [19] | Potency [2] | Potency [3] | Potency [4] | Potency [5] | outcome [6] | outcome [7] | outcome [8] | outcome [9] | Potency [10] | outcome [11] | Potency [12] | outcome [13] | Potency [15]
